Results filed as inconclusive are left out. Calls of active or inactive are those of the source. Calls follow the shape of the dose curve; as a rule, active = well fitted activation curve with a large enough effect in the signal ratio in the repeat runs (not every such curve was filed as active); inconclusive = weak or mixed curves, or effect the other way; inactive = no such curve, though single readings can be large or run the other way; the % refers to the signal ratio.
The compounds below were run against Glucocorticoid receptor (Homo sapiens) (UniProt P04150) (assay: qHTS assay to identify small molecule agonists of the glucocorticoid receptor (GR) signaling pathway (AID 720691)). Conditions: GR-bla HeLa, beta-lactamase reporter ratio, 18 h; series mostly up to 62.4 µM.
Description: U.S. Tox21 Program National Center for Advancing Translational Sciences [NCATS] NIH Chemical Genomics Center [NCGC] U.S. Environmental Protection Agency [EPA] National Institutes of Environmental Health Sciences [NIEHS] National Toxicology Program [NTP] U.S. Food and Drug Administration [FDA] Tox21 Assay Overview: The Glucocorticoid receptor (GR) is one of the members of the nuclear receptor family of ligand-dependent transcription factors. GR plays a critical role in carbohydrate, protein and lipid metabolisms and programmed cell death. CellSensor GR-bla HeLa cell line (Invitrogen) contains a beta-lactamase reporter gene under the control of the glucocorticoid response element stably integrated into HeLa cells, a cervical cancer cell line that expresses glucocorticoid receptor. The activation of the reporter gene under culture conditions can be detected by fluorescence intensity. This cell line has been used to screen the Tox21 10K compound library and to identify the compounds that activate the GR signaling.
Tox21 Assay Protocol Summary: The GR-bla HeLa cells were dispensed at 1500 cells/6 ul/well in 1536-well black wall/clear bottom plates using a Multidrop Combi (ThermoFisher Scientific, Waltham, MA) dispenser. After the assay plates were incubated at a 37 C/5% CO2 incubator for 4 hours, 23 nL of compounds dissolved in DMSO, positive controls or DMSO only was transferred to the assay plate by a pintool station (Kalypsys, San Diego, CA). The plates were incubated at 37 C for 18 hours. After 1 uL of LiveBLAzerTM B/G FRET substrate was added using a Flying Reagent Dispenser (Aurora Discovery, San Diego, CA), the plates were incubated at room temperature for 2 hours, and fluorescence intensity was measured by an Envision plate reader (PerkinElmer, Shelton, CT).

Glucocorticoid receptor (Homo sapiens), sequence (P04150 whole entry, looked up): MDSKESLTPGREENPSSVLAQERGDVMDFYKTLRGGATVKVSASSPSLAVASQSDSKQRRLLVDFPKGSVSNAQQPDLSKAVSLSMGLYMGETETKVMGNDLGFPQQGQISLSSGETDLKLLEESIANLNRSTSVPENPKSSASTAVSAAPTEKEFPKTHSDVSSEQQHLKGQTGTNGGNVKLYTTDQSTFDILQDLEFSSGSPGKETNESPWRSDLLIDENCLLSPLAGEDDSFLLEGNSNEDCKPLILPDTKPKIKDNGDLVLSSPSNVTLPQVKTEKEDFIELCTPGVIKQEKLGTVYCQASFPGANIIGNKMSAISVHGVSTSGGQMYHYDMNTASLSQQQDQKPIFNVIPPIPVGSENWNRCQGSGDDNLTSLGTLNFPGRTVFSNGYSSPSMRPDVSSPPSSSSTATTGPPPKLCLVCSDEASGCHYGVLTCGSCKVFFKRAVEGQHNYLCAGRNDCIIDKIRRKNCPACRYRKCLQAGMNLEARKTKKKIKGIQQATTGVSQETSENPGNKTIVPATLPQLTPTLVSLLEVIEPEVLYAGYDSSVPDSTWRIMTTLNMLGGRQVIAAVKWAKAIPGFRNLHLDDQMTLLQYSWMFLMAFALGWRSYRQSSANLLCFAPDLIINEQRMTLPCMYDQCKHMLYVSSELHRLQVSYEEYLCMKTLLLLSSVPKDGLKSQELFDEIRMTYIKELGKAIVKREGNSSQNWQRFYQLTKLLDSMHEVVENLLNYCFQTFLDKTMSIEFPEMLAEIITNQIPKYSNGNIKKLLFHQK

SMILES	outcome
CCCCCCCC(=O)O	inactive
CCCCC(=O)O	inactive
CCOC(=O)c1ccc(O)cc1	inactive
N[C@@H](Cc1cc(I)c(Oc2ccc(O)c(I)c2)c(I)c1)C(=O)O	inactive
CCCCCCCCCCCC(=O)N(C)CC(=O)O	inactive
CC(=O)c1nccs1	inactive
OB(O)O	inactive
Cc1ccc(Cl)cc1	inactive
Oc1ccc(Cc2ccccc2O)cc1	inactive
O=C(O)Cc1c[nH]c2ccccc12	inactive
CC(=O)OCCC(C)C	inactive
O=C(O)C1=NN(c2ccc(S(=O)(=O)O)cc2)C(=O)C1	inactive
CC(=O)Nc1ccc(CC(=O)O)cc1	inactive
CCCCCC(C)=O	inactive
NC(N)=S	inactive
C=C(C)CC(C)(C)C	inactive
NC(=O)c1ncn([C@@H]2O[C@H](CO)[C@@H](O)[C@H]2O)n1	inactive
C[Si](C)(C)N[Si](C)(C)C	inactive
CC(=O)CC(=O)N(C)C	inactive
CC/C(C)=N/O	inactive

SMILES	outcome
Nc1cccc(N)n1	inactive
C=CC(C)(C)C	inactive
CC(=O)OC[C@H]1O[C@@](COC(C)=O)(O[C@H]2O[C@H](COC(C)=O)[C@@H](OC(C)=O)[C@H](OC(C)=O)[C@H]2OC(C)=O)[C@@H](OC(C)=O)[C@@H]1OC(C)=O	inactive
CC/C=C(\C(=O)N[C@@H]1C(=O)N2C(C(=O)OCOC(=O)C(C)(C)C)=C(COC(N)=O)CS[C@H]12)c1csc(N)n1	inactive
O=C(Cl)c1ccc(C(=O)Cl)cc1	inactive
CC1=CC(=O)CC(C)(C)C1	inactive
COc1ccc(N)c(OC)c1	inactive
O=C(c1ccccc1)c1ccc(O)c(O)c1O	inactive
CCc1cccc(CC)c1N	inactive
COc1cc(NC(=O)CC(C)=O)c(OC)cc1Cl	inactive
CN1Cc2c(N)cccc2C(c2ccccc2)C1 (stereo not given)	inactive
CCCCCCCCO	inactive
O=C1O[C@H]([C@H](O)CO)C(O)=C1O	inactive
CC(C)(CO)CO	inactive
Cc1ccccc1Cl	inactive
Cc1cc(C)cc(O)c1	inactive
CC1(C)C(=O)N(Cl)C(=O)N1Cl	inactive
CCCCCCCCCCCCCC(=O)O	inactive
C[n+]1ccn(CCO)c1	inactive
CCCCCCC(=O)O	inactive
